According to PubChem BioAssay AID686979 (National Center for Advancing Translational Sciences (NCATS), 2013):
Where “and” joins values, the source holds several entries; their conditions need not be identical. Equal values may be shown once. The campaign covered roughly 420,000 compounds. About 50,000 (12%) were called active. Where a call stands in place of a potency, no number is given. Inconclusive results (about 26%) are left out. This is one part of a sample in which actives are shown more often than they occur. Calls come from the whole dose curve; as a rule, active = well fitted inhibition curve with a large enough effect; inconclusive = small, poorly fitted or top-dose-only effect; inactive = flat fitted curve, though single readings scatter.

assay: qHTS for Inhibitors of human tyrosyl-DNA phosphodiesterase 1 (TDP1): qHTS in cells in presence of CPT; conditions: chicken DT40 Tdp1-/-;hTDP1 cells + 20 nM CPT, ATP luminescence, 48 h; series mostly up to 46.2 µM; note: nearly all actives have a fitted effect of over 55% in size
Text: Human tyrosyl-DNA phosphodiesterase 1 (TDP1) is a novel repair gene, and we propose to use it as a new target for anticancer drug development. TDP1 is not an essential protein, but under treatment with topoisomerase I poison (camptothecin: CPT), TDP1 works as a critical factor for cell survival. To directly identify novel TDP1 inhibitors active in a cellular environment, we have knocked-out the Tdp1 gene in chicken DT40 cells (Tdp1-/-) and generated a complemented counterpart cells that contains a stable transfection of the human TDP1 gene (Tdp1-/-;hTDP1 cells). For the primary screen, Tdp1-/-;hTDP1 cells will be exposed to small molecules in the presence or absence of CPT, and their growth kinetics will be evaluated after 48 hours by measuring ATP activity. […] The hit compounds will then be evaluated in the presence or absence of CPT using Tdp1-/- cells. […] In tertiary assays, biochemical gel-based assays will be used to assess whether the hit compounds specifically target TDP1. To this end, we have screened this cell line against the MLSMR in two primary screens. In one screen we add CPT and in the other we screen in the absence of CPT; this AID represents the screen where CPT was present. NIH Chemical Genomics Center [NCGC] NIH Molecular Libraries Probe Centers Network [MLPCN] MLPCN Grant: MH095538 Assay Submitter (PI): Yves Pommier, NCI
DT40-hTDP1 cells with 20 nM Camptothecin (add 20 microL of 1 mM CPT stock in 1 L of cell culture medium) were dispensed at 400 cells/5microL/well in tissue culture treated 1536-well white wall/solid bottom assay plates (Greiner Bio-One North America, NC, U.S.A.) using a Multidrop Combi 8 channel dispenser (Thermo Fisher, Waltham, MA, USA). 23 nL compounds and controls were transferred using the pin tool (Kalypsys, San Diego, CA, USA) to the assay plates. The assay plates were then incubated at 37 masculineC for a minimum 48 hr. Three microL of Cell Titer Glo solution was added to the plates and incubated at RT in dark for 30 min. Luminescence was read using ViewLux (Perkin Elmer) with 1 sec exposure slow speed, high gain and 2x binning.
Potency is the fitted concentration of half-maximal effect.

Which Potency does the source give for `O=C(COC(=O)c1ccc(F)cc1)NCC1COc2ccccc2O1` (stereo not drawn) here?
The Potency was “inactive”.

With `Cc1ccc(-c2cn3c(n2)sc2cc(C(=O)NCc4cccs4)ccc23)c(C)c1` as the compound, how does the Potency read?
The Potency was 23.1 µM (active).

With `CCCCN=C1C([N+](=O)[O-])=CC=C2C1=NC1(CCCCC1)N2O` as the compound, how does the Potency read?
Its Potency is “inactive”.

Which Potency does the source give for `Cc1ccc(C(=O)NNC(=O)c2ccc3c(c2)OCCO3)cc1` here?
The Potency was “inactive”.

With `Cc1ccc2[nH]cc(CCNC(=O)C3CCCCC3)c2c1` as the compound, how does the Potency read?
The Potency was “inactive”.

With `O=C(Nc1ccn(Cc2ccc(F)cc2)n1)c1ccncc1` as the compound, how does the Potency read?
Its Potency is 18.4 µM (active).

With `COc1ccc(OC)c(/C(C)=N\NC(=O)c2cc3cc(Cl)ccc3n2C)c1` as the compound, how does the Potency read?
Its Potency is 5.8 µM (active).

For `CC1=C(C/C=C(\C)CCCC(C)CCCC(C)CCCC(C)C)C(=O)c2ccccc2C1=O` (stereo not drawn), which Potency is on record?
Its Potency is “inactive”.

For `CCc1c(C)nc(SCC(=O)NC2CCCC2)[nH]c1=O`, which Potency is on record?
The Potency was “inactive”.

For `O=S(=O)(ON(c1ccccc1)S(=O)(=O)c1ccccc1)c1ccccc1`, which Potency is on record?
The Potency was “inactive”.

Which Potency does the source give for `COc1cccc(CNC(=O)c2nnn(CC(=O)Nc3cc(Cl)ccc3C)c2N)c1` here?
The Potency was “inactive”.

For `O=C1/C(=C/c2ccc3c(c2)OCO3)CCC/C1=C\c1ccc2c(c1)OCO2`, which Potency is on record?
The Potency was “inactive”.

Which Potency does the source give for `O=C(CN1CCCCCC1)Nc1ccc(Cl)cc1F` here?
Its Potency is “inactive”.

Which Potency does the source give for `CCCCOCCCNC(=O)C[C@@H]1C[C@@]2(C(=O)OCC)CCCC=C2N(CCC2=CCCCC2)C1=O` here?
Its Potency is 13 µM (active).

Which Potency does the source give for `COc1ccccc1NC1=NC(c2ccc(Cl)cc2)N=C(N)N1` (stereo not drawn) here?
Its Potency is 5.17 µM (active).

With `O=C(Cn1ncn2nc(-c3cccs3)cc2c1=O)NCc1cccc(Br)c1` as the compound, how does the Potency read?
Its Potency is “inactive”.

For `Cc1cccc(NC(=O)c2cccc(C(=O)Nc3cccc(C)c3C)n2)c1C`, which Potency is on record?
Its Potency is “inactive”.

With `CCOc1cccc(/C=C/c2ccc3ccccc3n2)c1OC(C)=O` as the compound, how does the Potency read?
Its Potency is 18.4 µM (active).

Which Potency does the source give for `NC(=O)C(Cc1ccccc1)NC(=O)C12CC3CC(CC(C3)C1)C2` (stereo not drawn) here?
Its Potency is “inactive”.

With `CCC(CC)NC(=O)CSc1nnc(-c2c[nH]c3ccccc23)o1` as the compound, how does the Potency read?
The Potency was “inactive”.

Which Potency does the source give for `Cc1ccc2oc(=O)ccc2c1` here?
The Potency was “inactive”.

With `CCCc1cc(=O)[nH]c(SCC(=O)Nc2sc3c(c2C#N)CCCC3)n1` as the compound, how does the Potency read?
Its Potency is “inactive”.

Which Potency does the source give for `Cc1cccc([C@@H]2[C@@H]3C(=O)N(C)C(=O)[C@@H]3[C@@H]3C(=O)Nc4ccccc4C(=O)N23)c1` here?
The Potency was “inactive”.

Which Potency does the source give for `COc1cc(N=Cc2c(O)[nH]c3ccccc23)cc(OC)c1OC` here?
Its Potency is 20.6 µM (active).

With `CCN(CC)C(=O)CS(=O)CC(=O)Nc1cc(OCCOC)c(Cl)cc1Cl` (stereo not drawn) as the compound, how does the Potency read?
The Potency was “inactive”.

With `CC(=O)N(O)CCCCCNC(=O)CCC(=O)N(O)CCCCCNC(=O)CCC(=O)N(O)CCCCCNC(=O)CCC(=O)O` as the compound, how does the Potency read?
Its Potency is “inactive”.

For `CCOc1ccc(NC(=O)CSc2nncn2C)cc1`, which Potency is on record?
The Potency was “inactive”.

With `Cc1cc(NC(=O)/C=C/C(=O)N(CC(=O)NC2CCCC2)c2ccc(F)cc2)no1` as the compound, how does the Potency read?
Its Potency is “inactive”.

For `Cc1ccc(C(=O)N/N=C/c2cccc3ccccc23)cn1`, which Potency is on record?
The Potency was “inactive”.

Which Potency does the source give for `COc1ccc(CNC(=O)COC(=O)C2=Cc3ccccc3OC2)cc1` here?
The Potency was “inactive”.

For `C[C@H](NC(=O)c1nc[nH]c1C(=O)NCC(=O)OC(C)(C)C)C(=O)OCc1ccccc1`, which Potency is on record?
The Potency was “inactive”.

With `O=C(NCC1CCCO1)c1cc2c(s1)CCCC2` (stereo not drawn) as the compound, how does the Potency read?
Its Potency is “inactive”.

For `COc1ccc(NC(=O)CN(C)C(=O)c2ccc(COc3ccccc3)o2)cc1`, which Potency is on record?
Its Potency is “inactive”.

With `COc1cccc(-c2ccc3c(c2)S(=O)(=O)c2cccc(C(=O)O)c2C3=O)c1OC` as the compound, how does the Potency read?
The Potency was “inactive”.

With `CC1CCN(C(=O)CSc2nnc(-c3ccco3)n2N)CC1` as the compound, how does the Potency read?
Its Potency is “inactive”.

For `CCOC(=O)c1cc2c(=O)n3ccccc3nc2n(CC(C)C)c1=NC(=O)c1c(-c2c(F)cccc2Cl)noc1C`, which Potency is on record?
The Potency was 16.4 µM (active) and 8.2 µM (active).

For `CCc1ccnc(NS(=O)(=O)c2ccc3c(c2)OCCO3)c1`, which Potency is on record?
The Potency was “inactive”.

Which Potency does the source give for `COc1ccc2[nH]cc(CCNc3cc(-c4ccccc4CN(C)C)ncn3)c2c1` here?
Its Potency is “inactive”.

Which Potency does the source give for `CC1CN(C(=O)CCC(=O)NCCCN2CCC(Cc3ccccc3)CC2)c2cc(Cl)ccc2O1` (stereo not drawn) here?
Its Potency is 20.6 µM (active).

For `O=S(=O)(NC1CC1)c1ccc(F)c(F)c1`, which Potency is on record?
Its Potency is “inactive”.

With `O=C(Cc1ccccc1)n1nc(-c2ccccc2)nc1NCc1ccco1` as the compound, how does the Potency read?
Its Potency is “inactive”.

Which Potency does the source give for `Cc1cccc(-n2nc3c(c2NC(=O)c2ccc(Br)o2)CSC3)c1C` here?
The Potency was “inactive”.

With `COc1ccc(NC(=O)CSc2nncc(=O)n2N)cc1OC` as the compound, how does the Potency read?
The Potency was “inactive”.

Which Potency does the source give for `C#Cc1cc(N2CCN(C(=O)c3ccoc3)CC2)n2nc(-c3cccc(Cl)c3)cc2n1` here?
The Potency was 7.31 µM (active).

With `NS(=O)(=O)c1cccc(NC(=O)CC23CC4CC(CC(Br)(C4)C2)C3)c1` as the compound, how does the Potency read?
Its Potency is “inactive”.

Which Potency does the source give for `Cc1cc(N2C(=O)C(=O)/C(=C(/O)c3ccccc3)C2c2cccc(Br)c2)no1` (stereo not drawn) here?
Its Potency is “inactive”.

With `O=C(CC1CCCCC1)NCc1ccccc1` as the compound, how does the Potency read?
The Potency was “inactive”.

With `N#CCCC(C#N)(c1cccnc1)N1CCOCC1` (stereo not drawn) as the compound, how does the Potency read?
Its Potency is “inactive”.

For `Cc1cc2ccccn2c1C(=O)c1cccc(S(=O)(=O)N2CCOCC2)c1`, which Potency is on record?
Its Potency is 14.6 µM (active).

Which Potency does the source give for `CCOc1c2ccc(C(=O)NC3CCCc4ccccc43)cc2nn1CC` (stereo not drawn) here?
The Potency was “inactive”.

With `CCOC(=O)N1CCN(S(=O)(=O)c2ccc(Br)cc2)CC1` as the compound, how does the Potency read?
Its Potency is “inactive”.

With `COc1cccc(C(=O)Nc2ccc(N3CCCC3)cc2)c1` as the compound, how does the Potency read?
Its Potency is 9.2 µM (active).

For `CCOC(=O)C=Cc1ccc(C(=O)OCC)[nH]1`, which Potency is on record?
Its Potency is 13 µM (active).

For `Cc1ccc(S(=O)(=O)N2CCOCC2)cc1NC(=O)c1ccncc1`, which Potency is on record?
The Potency was “inactive”.

For `O=C(NCc1cccnc1)c1ccccc1NC(=O)c1c(F)cccc1F`, which Potency is on record?
The Potency was “inactive”.

With `CC(=O)N1C(=O)/C(=C2\SC(=S)N(NC(=O)c3ccc(O)cc3)C2=O)c2ccccc21` as the compound, how does the Potency read?
Its Potency is “inactive”.

Which Potency does the source give for `COc1cccc(-c2nn(C)c3sc(C(=O)N4CCN(c5ccccc5)CC4)cc23)c1` here?
Its Potency is 23.1 µM (active).

For `COc1cccc(-c2ccc(SCC(=O)N3CCN(c4ccccc4)CC3)nn2)c1`, which Potency is on record?
Its Potency is 16.4 µM (active).

Which Potency does the source give for `O=C(O)c1ccc(/C=N/NC(=S)NCc2ccccc2)cc1` here?
The Potency was “inactive”.

For `CCOc1ncccc1C(=O)Nc1ccc(S(=O)(=O)Nc2nc(C)cc(C)n2)cc1`, which Potency is on record?
The Potency was “inactive”.

For `CCCc1[nH]nc2c1C(c1ccc(Br)s1)C(C#N)=C(N)O2` (stereo not drawn), which Potency is on record?
The Potency was 6.51 µM (active).

Which Potency does the source give for `Cn1c(=O)n(Cc2c(F)cccc2Cl)c(=O)c2c1nc1n2CCN1c1ccc(F)cc1` here?
Its Potency is “inactive”.

With `O=C(c1cc(-c2ccc(O)cc2)on1)N1CCCc2ccccc21` as the compound, how does the Potency read?
Its Potency is “inactive”.

With `CCn1c(SCC(=O)Nc2ccc3c(c2)OCCO3)nnc1-c1ccncc1` as the compound, how does the Potency read?
The Potency was “inactive”.

Which Potency does the source give for `Cc1cc(C)cc(-c2nnc(SCC(=O)NC3CC3)o2)c1` here?
The Potency was “inactive”.

For `Cc1cccc2c1cnn2C(=O)CCC(=O)NC1CCCCC1`, which Potency is on record?
Its Potency is “inactive”.

With `CC(=O)Nc1cccc(C(=O)Nc2nc(C)cs2)c1` as the compound, how does the Potency read?
The Potency was “inactive”.

For `CC(C)Cn1cnc2c1c(=O)n(CC(O)c1ccccc1)c(=O)n2CC(C)C` (stereo not drawn), which Potency is on record?
The Potency was “inactive”.
